From PubChem BioAssay AID1159580 (chemical genetic matrix, 2015)
Where “and” joins values, the source holds several entries; their conditions need not be identical. Identical values can stand only once. In all, about 5,500 compounds went through this assay and about 2,000 (36%) were called active. Inconclusive results (about 18%) are left out. Cut-off read from the data, not from the text of the source: active = normalized growth mostly below about 0.91 (no sharp cut-off); inconclusive = no clear call, values can overlap the other calls; inactive = mostly above about 0.92. This is one part of the list.

Assay: chemical genetic growth profiling, strain panel (AID 1159580);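 note: tested at 20 µM; growth read once vehicle control cultures reached saturation at 30 °C; 1 = growth at the plate median or of vehicle wells; lower values mean less growth of the strain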
Details: growth OD
[1] = S. cerevisiae deletion strains, locus YHR030C, strain SLT2, active compounds read low
[2] = S. cerevisiae deletion strains, locus YHR079C, strain IRE1, active compounds read low
[3] = S. cerevisiae deletion strains, locus YJL095W, strain BCK1, active compounds read low
[4] = S. cerevisiae deletion strains, locus YJR066W, strain TOR1, active compounds read low
[5] = S. cerevisiae deletion strains, locus YLR113W, strain HOG1, active compounds read low
[6] = S. cerevisiae deletion strains, locus YNL183C, strain NPR1, active compounds read low
[7] = S. cerevisiae deletion strains, locus YOR231W, strain MKK1, active compounds read low
[8] = S. cerevisiae deletion strains, locus YPL256C, strain CLN2, active compounds read low

Measured: normalized growth

NC(=O)CC[C@H](N)C(=O)O
inactive: [1] 0.98 | [2] 0.977 | [3] 0.965 | [4] 0.941 | [5] 0.976 | [6] 0.954 | [7] 0.98 | [8] 0.972

O=c1oc2ccccc2cc1[N+](=O)[O-]
active: S. cerevisiae deletion strains, locus YAL013W, strain DEP1, active compounds read low 0.0574 | S. cerevisiae deletion strains, locus YBR229C, strain ROT2, active compounds read low 0.0595 | S. cerevisiae deletion strains, locus YCL061C, strain MRC1, active compounds read low 0.0567 | S. cerevisiae deletion strains, locus YDL101C, strain DUN1, active compounds read low 0.0763 | S. cerevisiae deletion strains, locus YDL134C, strain PPH21, active compounds read low 0.049 | S. cerevisiae deletion strains, locus YDR150W, strain NUM1, active compounds read low 0.0585 | S. cerevisiae deletion strains, locus YEL061C, strain CIN8, active compounds read low 0.0579 | S. cerevisiae deletion strains, locus YGR052W, strain FMP48, active compounds read low 0.114 | S. cerevisiae deletion strains, locus YGR078C, strain PAC10, active compounds read low 0.0524 | S. cerevisiae deletion strains, locus YGR229C, strain SMI1, active compounds read low 0.0596 | [1] 0.0818 and 0.0892 | [2] 0.106 | S. cerevisiae deletion strains, locus YHR082C, strain KSP1, active compounds read low 0.105 | S. cerevisiae deletion strains, locus YHR087W, strain rtc3, active compounds read low 0.0624 | [3] 0.104 | S. cerevisiae deletion strains, locus YJR043C, strain POL32, active compounds read low 0.0547 | [4] 0.102 | S. cerevisiae deletion strains, locus YJR075W, strain HOC1, active compounds read low 0.0787 | S. cerevisiae deletion strains, locus YKL171W, strain NNK1, active compounds read low 0.106 | S. cerevisiae deletion strains, locus YKL190W, strain CNB1, active compounds read low 0.0491 | S. cerevisiae deletion strains, locus YKL203C, strain TOR2, active compounds read low 0.0901 | S. cerevisiae deletion strains, locus YLR039C, strain RIC1, active compounds read low 0.0723 | S. cerevisiae deletion strains, locus YLR058C, strain SHM2 (second series), active compounds read low 0.0528 | S. cerevisiae deletion strains, locus YLR085C, strain ARP6, active compounds read low 0.071 | [5] 0.137 | S. cerevisiae deletion strains, locus YLR262C, strain YPT6, active compounds read low 0.0758 | S. cerevisiae deletion strains, locus YML094W, strain GIM5, active compounds read low 0.0733 | S. cerevisiae deletion strains, locus YMR219W, strain ESC1, active compounds read low 0.0518 | S. cerevisiae deletion strains, locus YMR263W, strain SAP30, active compounds read low 0.0584 | S. cerevisiae deletion strains, locus YNL153C, strain GIM3, active compounds read low 0.057 | [6] 0.119 | S. cerevisiae deletion strains, locus YNL207W, strain RIO2, active compounds read low 0.0939 | S. cerevisiae deletion strains, locus YNL298W, strain CLA4 (second series), active compounds read low 0.0711 | S. cerevisiae deletion strains, locus YNL322C, strain KRE1, active compounds read low 0.0611 | S. cerevisiae deletion strains, locus YNR030W, strain Alg12, active compounds read low 0.0702 | S. cerevisiae deletion strains, locus YOL006C, strain TOP1, active compounds read low 0.0751 | S. cerevisiae deletion strains, locus YOR119C, strain RIO1, active compounds read low 0.0989 | [7] 0.106 | S. cerevisiae deletion strains, locus YPL055C, strain LGE1, active compounds read low 0.0749 | S. cerevisiae deletion strains, locus YPL241C, strain CIN2, active compounds read low 0.0745 | [8] 0.0976 | S. cerevisiae deletion strains, locus YPR135W, strain CTF4, active compounds read low 0.155 | S. cerevisiae strains, strain wild type, active compounds read low 0.0506
